Measured values published in ChEMBL document CHEMBL3988442, “University of Dundee, Small-Polar-MMV Screening Library” (2021).

Legend:
[1] = target: T1, Aspartate--tRNA(Asp/Asn) ligase (Mycobacterium tuberculosis (strain ATCC 25618 / H37Rv)) (UniProt P9WFW3); test: Assay for Asp RNA synthetase-1 from Mycobacterium tuberculosis; format: functional; parameters: scale not given: direction of the effect not stated beside the values; settings: 30 µM; further: in the data most compounds retested in dose-response had high values
T1 sequence (whole entry): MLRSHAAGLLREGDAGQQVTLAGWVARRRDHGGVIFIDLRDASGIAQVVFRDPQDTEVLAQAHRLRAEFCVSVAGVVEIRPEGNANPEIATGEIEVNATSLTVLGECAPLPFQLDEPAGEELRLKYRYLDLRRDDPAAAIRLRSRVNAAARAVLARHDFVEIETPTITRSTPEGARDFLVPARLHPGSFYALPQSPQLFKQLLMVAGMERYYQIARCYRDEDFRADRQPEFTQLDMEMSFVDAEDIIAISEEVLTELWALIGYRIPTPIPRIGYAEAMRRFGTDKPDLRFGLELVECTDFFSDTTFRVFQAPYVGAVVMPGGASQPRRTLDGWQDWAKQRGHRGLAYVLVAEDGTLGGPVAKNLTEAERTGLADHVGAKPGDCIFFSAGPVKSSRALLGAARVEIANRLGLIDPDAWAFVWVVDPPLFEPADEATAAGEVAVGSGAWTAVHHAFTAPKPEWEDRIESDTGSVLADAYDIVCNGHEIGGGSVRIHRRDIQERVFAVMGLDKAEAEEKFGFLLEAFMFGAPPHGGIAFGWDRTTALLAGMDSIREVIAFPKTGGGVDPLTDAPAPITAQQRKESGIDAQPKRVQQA

[2] = target: Shiga toxin 2 (Escherichia coli O157:H7) (UniProt P09385+P09386); test: E. coli 0.157:H7 Shiga Toxin SOP - stx2 screening assay; format: functional; parameters: scale not given: direction of the effect not stated beside the values; settings: 30 µM

SMILES	Percent Effect [1] [%]	Percent Effect [2] [%]
COCC1CC2(CCN(C(=O)c3cc(C)oc3C)CC2)CN1C(C)C (centres undefined)	-2.27	-25.7
Cn1ccnc1COc1ccc(CO)cc1	1.33	-14.5
CCC(=O)N1CCC(c2nc3ccc(NC(C)C)cn3n2)CC1	-3.11	-40.8
COCCC(=O)N1CCC2(CC1)CC(c1ccccc1)CN(C)C2 (centres undefined)	-3.3	17.5
COc1ccsc1C(=O)N1CCCC(n2nc(C)nc2C)C1 (centres undefined)	0.571	6.02
Cc1ccc(N(C)C2CCN(C(=O)CCc3ccco3)CC2)nn1	2.42	-5.22
COC(C(=O)N1CCN(c2cccc(Cl)c2)C(=O)C1)c1ccccc1 (centres undefined)	0.0112	-0.212
O=C(CCc1nccs1)N1CCN(c2ccc(Br)cn2)CC1	3.92	23.4
CC(=O)Nc1nc(CN2CCOC(Cn3cc(C)cn3)C2)cs1 (centres undefined)	-1.93	16.6
O=C1NC2(CCN(Cc3nccs3)CC2)CC1c1ccncc1 (centres undefined)	0.717	2.04
O=C(C1=CC2(CCNCC2)c2ccccc21)N1CCCC1	3.17	-0.391
O=C1CCC(C(=O)NCc2nn(-c3ccccc3)c3c2CCC3)CN1 (centres undefined)	-2.23	-54.3
CCCOCCCNc1nccc(-c2cn(C)nc2C)n1	-3.96	18.1
CCn1cc(Br)c(C(=O)NCc2cnn(C)c2)n1	-2.73	-41.5
COCCc1noc(CN2CCCC(Cn3nc(C)nc3C)C2)n1 (centres undefined)	12.8	22.8
CC(C)(C)NC(=O)CN1CCN(C(=O)Nc2ccc(F)cc2F)CC1	-2.94	-44.1
O=C(COc1cccc2c1CCC2=O)NCc1ccccc1F	10.4	-7.67
CC(CN1CCOCC1)NC(=O)NCc1ccc(Cl)s1 (centres undefined)	2.25	-2.94
CCN1CC(C(=O)NCc2ccccc2-n2cccn2)CC1=O (centres undefined)	7.12	20.1
COCc1nc(C(=O)N2CCCC2c2noc(C(C)C)n2)cs1 (centres undefined)	2.63	-5.18
Cc1cccc(CN2CCN(Cc3ccccc3)CC(O)C2)n1 (centres undefined)	2.13	13.4
Cc1nc(C(=O)N2CCC(Nc3cccnn3)CC2)cs1	-7.35	-19.2
Cc1ccccc1OCCC(=O)OC(C)C(=O)Nc1sccc1C(N)=O (centres undefined)	-2.83	-38.1
CCN1CCN(S(=O)(=O)c2cc(Cl)c(Cl)cc2C)CC1	-2.76	-10.7
CN(Cc1ccsc1)C(=O)Nc1cccnc1N1CCCC1	1.88	-69.4
O=C(CCN1C(=O)CCC1=O)Nc1cnn(-c2ccccc2Cl)c1	2.85	1.3

SMILES	Percent Effect [1] [%]	Percent Effect [2] [%]
O=C1[C@@H]2CCN(Cc3ccoc3)C[C@@H]2OCCN1c1ccccc1	-0.779	4.03
Nc1nc(CCC(=O)N2CCOC(CC3CCCCC3)C2)cs1 (centres undefined)	-4.71	19
O=C(NCC1CCOC1)c1cc(-c2cccc(Cl)c2)on1 (centres undefined)	1.64	-6.35
CC(C)c1nnc2n1CCN(Cc1csc(CC(=O)N(C)C)n1)C2	-7.04	18.3
Cc1nccnc1N1CC[C@@H](NC(=O)c2cnccn2)[C@H](O)C1	3.96	-24.4
Cn1ccnc1CN1CCN(c2ccc(C#N)cn2)CC1	1.72	-34.8
O=C(c1ccncc1)N1CCCC2(COCCN(c3ccccc3)C2)C1 (centres undefined)	2.82	-1.46
CN(Cc1cccc(F)c1)S(=O)(=O)N1CCOCC1	-3.02	3.45
CCc1nc(C2CCCN(C(=O)c3cnn(CC)c3)C2)no1 (centres undefined)	2.22	3.55
CCCS(=O)(=O)c1ncc(CN2CCC(CO)CC2)n1CC1CCCO1 (centres undefined)	-5.1	-15.9
CCn1cc(CN2CC3CCCN3C[C@H]2C)c(C)n1 (some centres undefined)	1.26	-7.87
CN(Cc1nnc(C2CC2)n1C)C(=O)c1ccnc(OC2CCC2)c1	-0.39	3.48
CCc1cnc(N2CCC(=O)N(CC3CC3)C(C(C)C)C2)nc1 (centres undefined)	1.33	2.92
Cc1[nH]c(=O)[nH]c(=O)c1CN1CCCC(CCc2c(F)cccc2F)C1 (centres undefined)	0.725	0.432
Nc1cc2c(nn1)CCN(C(=O)c1cccc3c1OCCO3)C2	3.34	-28.6
CN(C)C(=O)CC1CC2(CCN(CC3CC3)CC2)c2cc(F)ccc21 (centres undefined)	2.15	-3.11
CCc1noc(C2CCCCN2C(=O)c2nnc3ccccc3n2)n1 (centres undefined)	1.83	-8.75
CCc1nnc(CN(C)c2nc(C3CCCC3)nc3c2cnn3C)o1	-4.57	13.2
NC(=O)C1CCN(C(=O)c2cccc(CN3CCOCC3)c2)CC1	-1.59	3.51
O=C1CC2(CCN(S(=O)(=O)C3CC3)C2)CN1c1cncnc1 (centres undefined)	4.51	-33.9
O=C(Cc1ccsc1)NCC1OCCc2cn(CC3CC3)nc21 (centres undefined)	1.47	-11.5
CC(=O)Nc1cccc(OCCNC(=O)N(C)Cc2ccco2)c1	-1.02	-16.7
COc1c(C2CCCN2C(=O)c2ccc(Cl)o2)c(C)nn1C (centres undefined)	-4.35	9.5
O=C(Nc1cccc(N2CCCC2)c1)C1CCCN1c1nccs1 (centres undefined)	1.21	-4.67
CCN(C)c1ncnc2c1CCN(Cc1ccoc1)CC2	5.11	-28.5
CS(=O)(=O)N1CC[C@H]2C[C@@H](C(=O)N3CCOCC3)O[C@@H]2C1	2.65	5.94

SMILES	Percent Effect [1] [%]	Percent Effect [2] [%]
Cn1ccnc1CN1C[C@@H](CN2CCC(CO)CC2)[C@@H](CO)C1	-1.77	12.7
CC(C)c1cc(C(F)(F)F)n2nc(CCC(=O)O)nc2n1	-1.46	52.4
CN1CCC(Oc2ccc(NC(=O)c3ccccc3Br)cc2)CC1	-0.921	-69.6
N#Cc1ccc(OCCNc2cccc(C(=O)N3CCOCC3)c2)cc1	1.46	-43.4
COc1ccc(C(C(=O)O)N2CCCN(C3CCCCC3)CC2)cn1 (centres undefined)	2.16	0.0125
CNc1cccc(C2CCCN(C(=O)c3ccncc3)C2)n1 (centres undefined)	-6.06	17.8
Cc1ncc(S(C)(=O)=O)c(C2CCCNC2)n1 (centres undefined)	0.276	-2.77
Cn1ccnc1CN1CCN(Cc2noc(-c3ccccc3)n2)CC1	-2.31	-6.06
Cc1cc(C(C)C(=O)N2CCCN(Cc3cscn3)CC2)c(C)o1 (centres undefined)	-4.75	19.4
CC1c2ncc(CN3CCN(C)CC3)n2CCN1CC1CC1 (centres undefined)	0.815	-23.1
O=C(NCc1cnc2n1CCN(Cc1ccsc1)CC2)C1CCC1	3.57	4.16
Cc1cc(C(=O)N2CCc3nnc(N)cc3C2)c(C)n1-c1cccnc1	7.03	-28.4
c1coc(CN2Cc3nccn3CC(Cn3cncn3)C2)c1 (centres undefined)	-0.866	-9.64
CCc1ccc(OCC(O)CN2CCN(S(C)(=O)=O)CC2)cc1 (centres undefined)	-0.577	22.4
Cc1cccc2c1cnn2CCC(=O)NCC(=O)N(C)C	-1.19	-22.2
COCCN1C[C@@H]2CCCO[C@@H]2[C@H](NC(=O)c2cnccn2)C1	3.03	-9.33
NS(=O)(=O)Cc1ccc(CNC(=O)NCC2CCOC2)cc1 (centres undefined)	-4.55	26.9
Clc1ccccc1-c1nc(CNCCn2cccn2)cs1	-1.68	15.3
CS(=O)(=O)CCNC(=O)C1(c2cccc(Cl)c2)CCCCC1	1.2	-20.3
Oc1ccc(N2CCN(Cc3cc4c(cc3Br)OCCO4)CC2)cc1	4.07	6.03
CCc1n[nH]c(C2CN(C(=O)c3cnns3)CCO2)n1 (centres undefined)	-0.228	10.8
CC(NC(=O)CCC(=O)c1cccs1)c1nnc2n1CCCCC2 (centres undefined)	3.67	18.5
CCc1noc(C(C)N2CCC(C(=O)Nc3cnn(CC)c3)CC2)n1 (centres undefined)	-3.65	-12.4
COc1ccc(-c2ccnc3c2C(=O)CCC3)cc1	-5.43	-32.1
O=S(=O)(NCc1ccccc1Cn1cncn1)C1CCCC1	1.56	-9.86
CC(C)N(C)Cc1cnc2n1CCN(CCc1ccccc1)C2	0.605	-27.2

SMILES	Percent Effect [1] [%]	Percent Effect [2] [%]
NC(=O)c1nnn(-c2ccc(Br)cc2)n1	3.66	-41.8
COc1ccc(C(=O)NS(=O)(=O)c2ccc(C#N)cc2C(F)(F)F)cc1	-0.26	8.91
CN1CCN(c2ncccc2CNc2ncccc2C#N)CC1	3.68	2.01
Cc1ccc(S(=O)(=O)NC(=O)c2c(C)noc2C(C)C)cc1C	1.59	8.34
Cn1ncc(NCc2cc(F)cc(F)c2)c(Cl)c1=O	-1.31	-23.1
Cc1ccn2cc(C(=O)N3CCCC3c3c(C)nn(C)c3C)nc2c1 (centres undefined)	-1.79	-1.23
c1cnc(-c2nc(CNCCn3cccn3)cs2)nc1	-1.5	5.58
NC(=O)C1CCN(C(=O)CCn2ccc3cc(Br)ccc32)CC1	0.306	12.4
COC[C@@H]1CC[C@H]2[C@H](CCN2S(=O)(=O)c2cccc(C)c2)O1	3.92	-4.66
O=C(CCc1cscn1)NS(=O)(=O)c1ccc2ccccc2c1	-3.43	11.4
CC(C)CN(C)c1ccc(C(=O)N2CCCC2c2cnn(C)c2)cn1 (centres undefined)	-2.28	21
CCc1nc2n(n1)CC(NCC(=O)Nc1nccs1)CC2 (centres undefined)	-2.71	2.48
Cc1csc(Nc2nccnc2C2CCCN2C(=O)C(C)C)n1 (centres undefined)	7.04	13.1
CC(Cc1ccco1)NC(=O)Nc1cnn(CC(N)=O)c1 (centres undefined)	2.29	-8.5
CC(=O)N1CCC[C@H]1C(=O)NCCOc1cccc(Cl)c1	1.97	-31.3
COCCN1CCN(C(=O)c2cc(C(C)C)on2)[C@H]2CS(=O)(=O)C[C@H]21	-3.12	-5.69
O=C(NCCO)C1(Cc2cc(-c3ccc(F)cc3F)no2)CCOCC1	2.58	1.08
CC(C)[C@H](NC(=O)NC1CCS(=O)(=O)C1)C(=O)Nc1cccnc1 (some centres undefined)	-0.929	-52.8
CCc1c(C(=O)NC2CCS(=O)(=O)C2)cnn1-c1ccc(F)cc1 (centres undefined)	-1.69	9.21
Cc1cnn(C2CCCN(C(=O)c3ccnc(N(C)C)c3)C2)c1 (centres undefined)	-5.57	-16.8
CN1CCN(C(=O)NC2CC2)Cc2cccnc21	8.44	-32.5
Cc1nc(C)n(C2CCCN(C(=O)CCc3ccncc3)C2)n1 (centres undefined)	-6.6	11.7
COCc1c(C(=O)NC2CCCC2)nnn1-c1ccc(C)cc1	-4.96	10.2
Cn1ccnc1CN1CCOCC(Cc2ccccn2)C1 (centres undefined)	-1.22	17.1
